# Data reported in publication PMC10812921, “Transcriptional Coactivator BOB1 (OBF1, OCA-B) Modulates the Specificity of DNA Recognition by the POU-Domain Factors OCT1 and OCT2 in a Monomeric Configuration”.
# What was measured:
# POU1 (OCT1 POU domain) = POU1 (OCT1 POU domain) (human, UniProt P14859 260-458); assay: EMSA-SELEX-seq; no BOB1; 20 mM Tris-HCl pH 7.6, 140 mM NaCl, 10% glycerol, 0.5 mM EDTA, 0.05% Triton X-100, 0.1 mg/mL BSA, 0.1 mg/mL poly(dI-dC), 5 mM DTT, room temperature, 20 min; high values mean tight binding; conditions: protein: recombinant; dsDNA, one strand shown
# POU1 (OCT1 POU domain), sequence (P14859 260-458): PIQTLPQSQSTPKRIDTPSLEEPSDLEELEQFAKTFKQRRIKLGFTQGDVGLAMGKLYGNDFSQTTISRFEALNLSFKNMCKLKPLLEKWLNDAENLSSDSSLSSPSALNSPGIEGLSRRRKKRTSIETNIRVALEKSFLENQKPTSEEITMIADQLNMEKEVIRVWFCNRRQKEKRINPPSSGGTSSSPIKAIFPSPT
# Method in brief: (§1)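 Binding preference is reported as the percentage of sequenced 8-mers that match a motif pattern. Tagged POU-domain proteins were made in E. coli BL21, purified under denaturing conditions and renatured. A 30 ng portion was combined with 300 ng of a PCR-amplified double-stranded random 35-nt library, with or without 28 ng coactivator protein, in 20 μL Tris–HCl pH 7.6 binding buffer for 20 min at RT. Complex bands were excised from native 6% PAGE, eluted and PCR-amplified over four rounds before Illumina sequencing.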
# POU2 (OCT2 POU domain) = molecular target: T1, POU2 (OCT2 POU domain) (human, UniProt P09086 175-386); assay: as above; conditions: protein: recombinant; dsDNA, one strand shown
# T1 sequence: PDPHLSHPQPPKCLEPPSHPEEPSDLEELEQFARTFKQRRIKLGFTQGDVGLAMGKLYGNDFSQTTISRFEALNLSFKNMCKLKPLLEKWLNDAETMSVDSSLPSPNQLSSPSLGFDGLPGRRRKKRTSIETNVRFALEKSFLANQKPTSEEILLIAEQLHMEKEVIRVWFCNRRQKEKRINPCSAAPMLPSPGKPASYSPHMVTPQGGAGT
# Method in brief: as §1
# [1] = molecular target: POU1 (OCT1 POU domain);BOB1 (OBF1, OCA-B) (human;human, UniProt P14859;Q16633 260-458;1-256, |); assay: EMSA-SELEX-seq; with BOB1 (ternary complex band); 20 mM Tris-HCl pH 7.6, 140 mM NaCl, 10% glycerol, 0.5 mM EDTA, 0.05% Triton X-100, 0.1 mg/mL BSA, 0.1 mg/mL poly(dI-dC), 5 mM DTT, room temperature, 20 min; high values mean tight binding; conditions: protein: recombinant;recombinant; copies: 1;1; dsDNA, one strand shown
# Method in brief: as §1
# [2] = molecular target: T2, POU2 (OCT2 POU domain);BOB1 (OBF1, OCA-B) (human;human, UniProt P09086;Q16633 175-386;1-256, |); assay: as above; conditions: protein: recombinant;recombinant; copies: 1;1; dsDNA, one strand shown
# T2 sequence 1: T1 sequence
# T2 sequence 2: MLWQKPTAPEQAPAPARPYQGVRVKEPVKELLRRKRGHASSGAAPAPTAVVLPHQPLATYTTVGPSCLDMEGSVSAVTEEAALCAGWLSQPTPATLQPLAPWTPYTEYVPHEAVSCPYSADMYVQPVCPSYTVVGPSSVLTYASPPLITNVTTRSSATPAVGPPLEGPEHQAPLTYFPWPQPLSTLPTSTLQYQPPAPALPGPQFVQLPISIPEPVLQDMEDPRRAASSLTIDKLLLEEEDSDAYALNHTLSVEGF
# Method in brief: as §1
Sequence,binding signal (POU1 (OCT1 POU domain)),binding signal (POU2 (OCT2 POU domain)),binding signal [1],binding signal [2]
AAACAAAA,0.156 % of ANNNNAAN 8-mers,0.115 % of ANNNNAAN 8-mers,0.256 % of ANNNNAAN 8-mers,0.14 % of ANNNNAAN 8-mers
AGGAGAAC,0.0275 % of ANNNNAAN 8-mers,0.0363 % of ANNNNAAN 8-mers,0.0261 % of ANNNNAAN 8-mers,0.0149 % of ANNNNAAN 8-mers
ATTACAAG,0.0515 % of ANNNNAAN 8-mers,0.0875 % of ANNNNAAN 8-mers,0.048 % of ANNNNAAN 8-mers,0.0413 % of ANNNNAAN 8-mers
AACCGAAA,0.0271 % of ANNNNAAN 8-mers,0.0293 % of ANNNNAAN 8-mers,0.0265 % of ANNNNAAN 8-mers,0.0256 % of ANNNNAAN 8-mers
AAAGCAAT,0.05 % of ANNNNAAN 8-mers,0.0455 % of ANNNNAAN 8-mers,0.0652 % of ANNNNAAN 8-mers,0.0371 % of ANNNNAAN 8-mers
AGATGAAG,0.0328 % of ANNNNAAN 8-mers,0.0368 % of ANNNNAAN 8-mers,0.0316 % of ANNNNAAN 8-mers,0.0297 % of ANNNNAAN 8-mers
AAGAAAAG,0.0732 % of ANNNNAAN 8-mers,0.0633 % of ANNNNAAN 8-mers,0.0905 % of ANNNNAAN 8-mers,0.0652 % of ANNNNAAN 8-mers
AGTGGAAG,0.0324 % of ANNNNAAN 8-mers,0.0357 % of ANNNNAAN 8-mers,0.0414 % of ANNNNAAN 8-mers,0.0405 % of ANNNNAAN 8-mers
ATAGGAAT,0.098 % of ANNNNAAN 8-mers,0.132 % of ANNNNAAN 8-mers,0.0898 % of ANNNNAAN 8-mers,0.106 % of ANNNNAAN 8-mers
ATGCAAAC,0.543 % of ANNNNAAN 8-mers,0.445 % of ANNNNAAN 8-mers,1.35 % of ANNNNAAN 8-mers,1.27 % of ANNNNAAN 8-mers
AGCTGAAG,0.0187 % of ANNNNAAN 8-mers,0.0265 % of ANNNNAAN 8-mers,0.025 % of ANNNNAAN 8-mers,0.0223 % of ANNNNAAN 8-mers
AAGTTAAA,0.0858 % of ANNNNAAN 8-mers,0.0857 % of ANNNNAAN 8-mers,0.0901 % of ANNNNAAN 8-mers,0.071 % of ANNNNAAN 8-mers
ATGAAAAT,0.373 % of ANNNNAAN 8-mers,0.304 % of ANNNNAAN 8-mers,0.619 % of ANNNNAAN 8-mers,0.518 % of ANNNNAAN 8-mers
AATGGAAT,0.138 % of ANNNNAAN 8-mers,0.212 % of ANNNNAAN 8-mers,0.125 % of ANNNNAAN 8-mers,0.147 % of ANNNNAAN 8-mers
AAGATAAG,0.045 % of ANNNNAAN 8-mers,0.0593 % of ANNNNAAN 8-mers,0.046 % of ANNNNAAN 8-mers,0.0429 % of ANNNNAAN 8-mers
ATGATAAG,0.0843 % of ANNNNAAN 8-mers,0.0984 % of ANNNNAAN 8-mers,0.0714 % of ANNNNAAN 8-mers,0.0768 % of ANNNNAAN 8-mers
AGCAGAAC,0.0179 % of ANNNNAAN 8-mers,0.0299 % of ANNNNAAN 8-mers,0.0211 % of ANNNNAAN 8-mers,0.014 % of ANNNNAAN 8-mers

Sequence,binding signal (POU1 (OCT1 POU domain)),binding signal (POU2 (OCT2 POU domain)),binding signal [1],binding signal [2]
AATACAAG,0.0637 % of ANNNNAAN 8-mers,0.0662 % of ANNNNAAN 8-mers,0.0675 % of ANNNNAAN 8-mers,0.0479 % of ANNNNAAN 8-mers
ACGCGAAA,0.0179 % of ANNNNAAN 8-mers,0.0265 % of ANNNNAAN 8-mers,0.0211 % of ANNNNAAN 8-mers,0.0314 % of ANNNNAAN 8-mers
ATCTGAAG,0.0297 % of ANNNNAAN 8-mers,0.0409 % of ANNNNAAN 8-mers,0.0359 % of ANNNNAAN 8-mers,0.0413 % of ANNNNAAN 8-mers
ATTGTAAT,0.312 % of ANNNNAAN 8-mers,0.357 % of ANNNNAAN 8-mers,0.116 % of ANNNNAAN 8-mers,0.137 % of ANNNNAAN 8-mers
AGATGAAC,0.0286 % of ANNNNAAN 8-mers,0.0363 % of ANNNNAAN 8-mers,0.0207 % of ANNNNAAN 8-mers,0.0256 % of ANNNNAAN 8-mers
AGTAGAAT,0.0717 % of ANNNNAAN 8-mers,0.0892 % of ANNNNAAN 8-mers,0.0578 % of ANNNNAAN 8-mers,0.0826 % of ANNNNAAN 8-mers
AGTATAAA,0.0744 % of ANNNNAAN 8-mers,0.08 % of ANNNNAAN 8-mers,0.0585 % of ANNNNAAN 8-mers,0.0479 % of ANNNNAAN 8-mers
ATCAAAAT,0.095 % of ANNNNAAN 8-mers,0.0932 % of ANNNNAAN 8-mers,0.106 % of ANNNNAAN 8-mers,0.0743 % of ANNNNAAN 8-mers
AACCTAAA,0.0206 % of ANNNNAAN 8-mers,0.0391 % of ANNNNAAN 8-mers,0.0242 % of ANNNNAAN 8-mers,0.0264 % of ANNNNAAN 8-mers
AGGCAAAT,0.77 % of ANNNNAAN 8-mers,0.546 % of ANNNNAAN 8-mers,2.22 % of ANNNNAAN 8-mers,2.15 % of ANNNNAAN 8-mers
ATTAGAAC,0.0427 % of ANNNNAAN 8-mers,0.0564 % of ANNNNAAN 8-mers,0.0355 % of ANNNNAAN 8-mers,0.0355 % of ANNNNAAN 8-mers
AGCTCAAA,0.0252 % of ANNNNAAN 8-mers,0.0213 % of ANNNNAAN 8-mers,0.0242 % of ANNNNAAN 8-mers,0.0264 % of ANNNNAAN 8-mers
AAGGGAAC,0.0389 % of ANNNNAAN 8-mers,0.0506 % of ANNNNAAN 8-mers,0.0363 % of ANNNNAAN 8-mers,0.0305 % of ANNNNAAN 8-mers
AGTGCAAC,0.0118 % of ANNNNAAN 8-mers,0.0219 % of ANNNNAAN 8-mers,0.0113 % of ANNNNAAN 8-mers,0.0215 % of ANNNNAAN 8-mers
AGGTTAAC,0.032 % of ANNNNAAN 8-mers,0.0293 % of ANNNNAAN 8-mers,0.0324 % of ANNNNAAN 8-mers,0.0338 % of ANNNNAAN 8-mers
AGGGAAAC,0.0648 % of ANNNNAAN 8-mers,0.0518 % of ANNNNAAN 8-mers,0.0991 % of ANNNNAAN 8-mers,0.0413 % of ANNNNAAN 8-mers
AATGTAAA,0.614 % of ANNNNAAN 8-mers,0.509 % of ANNNNAAN 8-mers,0.547 % of ANNNNAAN 8-mers,0.552 % of ANNNNAAN 8-mers
